Whole data set: some 3,600 compounds, median “viability index relative to DMSO control” near 0.81, cut for the lowest 2% near 0.13. The sample holds the lowest values, similar compounds and a random draw of the others, so the mix is not that of the screen.
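Further: Saponin-lysis sexual stage assay in serum-free medium: MitoTracker Red CMXRos staining plus saponin, high-content imaging, particle count per well divided by plate mean of DMSO wells.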

For this test, the system named is Plasmodium falciparum NF54 stage V gametocytes. Nature of the test: viability index relative to DMSO control (fraction); higher = less gametocyte killing. The following applies: 1.25 µM, incubation time: 72 h.
In the case of `COc1ccc2c(c1)OC(O)(C(F)(F)C(F)(F)F)CC2=O` (stereo not given), the viability index is 0.6.
Next, `CCN(CC)S(=O)(=O)c1ccc2[nH]cc(C(=O)NCCCN3CCN(c4ccc(OC)cc4)CC3)c(=O)c2c1`: 1.14; `COC(OC)C(C)=NNC(N)=S`: 0.112.
Next, `CC(=O)N(C1=C(N2CCCCC2)C(=O)c2ccccc2C1=O)c1ccc(F)cc1`: 0.721.
Next, `CC(=O)N(C1=C(N(C)C)C(=O)c2ccccc2C1=O)c1cc(C)cc(C)c1`: 0.0811.
With `COc1cccc2c1OCC(CN1CCC(C(=O)Nc3ccc(-n4cccn4)cc3)CC1)=C2`, the viability index amounted to 1.03.
Then `CCN(CC)c1ccc(C=C(C#N)c2nc3ccccc3[nH]2)o1`, with 0.609; and `O=S(=O)(c1ccc(Cl)cc1)N1CCN(C(=S)NCc2ccco2)CC1`, with 0.959.
Turning to `CC(=O)N(C1=C(N2CCN(C)CC2)C(=O)c2ccccc2C1=O)c1cc(C)cc(C)c1`, the viability index is 0.521.
`CCOc1ccc(Nc2cc(=O)oc3ccccc23)cc1` registered a viability index of 0.618.
On to `c1ccc2c(c1)[nH]c1c(NCCN3CCCCC3)ncnc12`, for which the viability index amounted to 1.09.
Regarding `CCCCNC(=O)c1nn(-c2ccc(OC)cc2)c(=O)c2ccccc12`, the viability index was 0.946.
In turn, `Cc1ccc(C=Cc2ccc3ccccc3[n+]2C)cc1` yielded a viability index of 0.754.
Then `CC(=O)N(C1=C(N2CCCC2)C(=O)c2ccccc2C1=O)c1ccc(I)cc1`, with 0.879; and `N=C1NC(=O)C(=CC=Cc2ccc([N+](=O)[O-])o2)S1`, with 0.0408; and `CC(C)CN1C(=O)c2ccccc2C(C(=O)Nc2ccc(C(C)C)cc2)C1c1cccs1` (stereo not given), with 0.281.
Next, `CC(=O)N(C1=C(N(C)C)C(=O)c2ccccc2C1=O)c1cccc(Cl)c1`: 0.
Molecule `CC(C)c1nc(N2CCN(C(=O)Nc3ccccc3)CC2)c(C#N)c2c1COC(C)(C)C2` had a viability index of 0.0954.
Next, `Cc1oc2c(c1C(=O)N1CCN(C)CC1)C(=O)c1ccccc1C2=O`: 0.43.
Then `CCN(CC)CCNc1ccc(Nc2ccnc3cc4ccccc4cc23)cc1`, with 0.423; and `O=C(CN1CCN(C(=O)c2ccco2)CC1)Nc1cc(C(F)(F)F)ccc1Cl`, with 1.11; and `COc1cc2nc(Nc3ccc(F)cc3)nc(N)c2cc1OC`, with 0.787.
Next, `CN(C)CCCNc1c2ccccc2nc2ccccc12`: 0.0224; `CC(C)=CCCC(C)=CCCC(C)NCCN1CCNCC1` (stereo not given): 0.135; `O=[N+]([O-])c1ccc(N2CCCN(C(=S)Nc3ccc(F)cc3Br)CC2)nc1`: 0.261.
On to `CCC(C)NCC(O)(c1ccc(Cl)cc1)c1ccc(Cl)cc1` (stereo not given), for which the viability index worked out at 0.699.
Then `Cc1cc(Nc2ccc(O)cc2)nc2cccc(O)c12`, with 0.735; and `CN1C(=O)N(C)C2(c3ccccc3)NN3C(=NC12c1ccccc1)SC1=C3C(=O)c2ccccc2C1=O` (stereo not given), with 0.0309.
Then `N#Cc1cc2nc3c(nc2cc1C#N)-c1ccccc1C3=O`, with 0.0308; and `COc1cc(OC)c(NC(=O)C2c3ccccc3C(=O)N(C)C2c2cccs2)cc1Cl` (stereo not given), with 0.546; and `CC(=O)N(C1=C(N2CCOCC2)C(=O)c2ccccc2C1=O)c1ccc(C(C)C)c(C)c1`, with 0.509.
Next, `CCN(CC)S(=O)(=O)c1cc(C(=O)O)ccc1Cl`: 0.971.
With `CC(C)Nc1nc(-c2cccnc2)nc2ccccc12`, the viability index is 1.12.
Next, `O=C(Nc1ccc(-c2nc3cc(NC(=O)C(c4ccccc4)c4ccccc4)ccc3[nH]2)cc1)C(c1ccccc1)c1ccccc1`: 0.908; `CC(=O)N(C1=C(N2CCCCC2)C(=O)c2ccccc2C1=O)c1cccc(F)c1`: 0.833; `OC(COc1ccc(OCC(O)CN2CCN(C3c4ccccc4-c4ccccc43)CC2)cc1)CN1CCN(C2c3ccccc3-c3ccccc32)CC1` (stereo not given): 0.754.
Next, `CC12C(=O)N(c3cccc(C(=O)O)c3)C(=O)C1C1c3ccccc3C2c2ccccc21` (stereo not given): 1.15.
The molecule `CC(C)NCC(O)Cn1c2ccc(Cl)cc2c2cc(Cl)ccc21` (stereo not given) registered a viability index of 0.419.
In turn, `O=C(Nc1ccc(-c2nc3ccccc3[nH]2)cc1)c1ccc(-c2cccc([N+](=O)[O-])c2)o1` had a viability index of 0.751.
Then `CC(=O)N(C1=C(N2CCOCC2)C(=O)c2ccccc2C1=O)c1cc(C)cc(C)c1`, with 0.0695; and `CC(=O)N(C1=C(N2CCOCC2)C(=O)c2ccccc2C1=O)c1ccc(Br)cc1`, with 0.408.
Molecule `CC(=O)N(C1=C(N(C)C)C(=O)c2ccccc2C1=O)c1ccc(F)cc1` gave a viability index of 0.0453.
Turning to `CCCn1nc(Oc2nc(NCC)cc(OC)n2)ccc1=O`, the viability index came out at 0.859.
As for `CC(=O)N(C1=C(N2CCCCC2)C(=O)c2ccccc2C1=O)c1ccc(F)c(F)c1`, the viability index was determined as 0.837.
`COc1cnc(-c2ccccn2)nc1N1CCCC1` displayed a viability index of 0.0429.
Next, `COc1cccc(OC)c1C(=O)Oc1cccc2ccc(C)nc12`: 0.706; `O=C(Nc1ccc2oc(-c3cccc4ccccc34)nc2c1)c1ccc([N+](=O)[O-])o1`: 0.0679.
Take `O=C(Nc1ccc(Oc2ccc(OC(F)(F)F)cc2)cc1)C1CC1`: the viability index came out at 0.693.
Then `COc1ccc2[nH]c(SCC(=O)Nc3cccc(NC(=O)CSc4nc5cc(OC)ccc5[nH]4)n3)nc2c1`, with 0.353; and `Cc1cc(N2CCC(C)CC2)nc(-n2nc(C)cc2C)n1`, with 0.
Then `COc1cccc(C(=O)NC(c2ccc(Cl)cc2)c2cc(Cl)c3cccnc3c2O)c1` (stereo not given), with 0.523; and `COc1ccc(S(=O)(=O)N=C2C=C(Nc3ccccc3OC)C(=O)c3ccccc32)cc1`, with 0.0579; and `CCOc1ccc2nc(C)cc(Nc3ccc(C)c(Cl)c3)c2c1`, with 0.852.
Then `C1=C(c2ccccc2)CCN(c2ncnc3c2nc2n3CCCCC2)C1`, with 0.916.
`CCCOC(=O)C1=C(C)NC2=C(C(=O)CC(c3ccc(OC)c(OC)c3)C2)C1c1cccc(Br)c1` (stereo not given): the viability index came out at 0.83.
Molecule `COc1ccccc1NC(=O)C(=O)NCCc1ccc(OC)c(OC)c1` had a viability index of 0.413.
Then `C=CCOC(=O)C1=C(C)N2CCSC2=C(C#N)C1c1ccco1` (stereo not given), with 1.13.
Regarding `O=C(CN1CCN(C(=O)c2ccccc2)CC1)Nc1ccc(-c2nc3cc(NC(=O)CN4CCN(C(=O)c5ccccc5)CC4)ccc3o2)cc1`, the viability index was found to be 0.951.
Next, `Cc1cccc(NC(=O)C2C3C=CC4(O3)C2C(=O)N(CC2COc3ccccc3O2)C4C(=O)NC2CCCC(C)C2C)c1` (stereo not given): 1.33; `CCOC(=O)c1c(NC(=O)CSc2nnc(CNC(=O)c3ccc(C)c(C)c3)n2C2CCCCC2)sc2c1CCC2`: 0.784.
Then `CCC(=O)NCc1nnc(SCc2cccc(C(F)(F)F)c2)n1-c1cccc(OC)c1`, with 0.865; and `CC[n+]1c(SC)ccc2cc(OC)ccc21`, with 0.681; and `Cc1nc2sccn2c1-c1csc(Nc2ccccn2)n1`, with 0.89.
Then `O=C(Nc1ccc(O)cc1)c1cccc(S(=O)(=O)N2CCCCC2)c1`, with 1.03; and `COc1cnc(-c2ccccn2)nc1NC(C)C`, with 0.0307.
In turn, `N#CC(=Cc1ccc(Sc2ccccc2)o1)c1nc2ccccc2[nH]1` showed a viability index of 0.776.
Next, `FC(F)(F)c1ccc(Nc2nnnc3ccccc23)cc1`: 1.04.
In turn, `O=C(c1cc2n(n1)C(C(F)(F)F)CC(c1ccc3c(c1)OCO3)N2)N1CCN(C(c2ccccc2)c2ccccc2)CC1` (stereo not given) had a viability index of 0.682.
Turning to `Cc1ccccc1N1C(=O)C2C3c4ccccc4C(C(=O)O)(c4ccccc43)C2C1=O` (stereo not given), the viability index worked out at 0.616.
Then `CCC(=O)N(C1=C(NC)C(=O)c2ccccc2C1=O)C(C)C`, with 0.601.
As to `Cc1cc(NCCCN(C)C)c2ccccc2n1`, the viability index was 0.888.
`COc1ccc(C2c3[nH]c4ccccc4c3C[C@H]3C(=O)N(CCC(C)C)CC(=O)N23)cc1` (stereo not given in full) had a viability index of 0.803.
Then `CCCOC(=O)C1=C(C)NC2=C(C(=O)CC(c3ccc(OC)c(OC)c3)C2)C1c1ccc([N+](=O)[O-])cc1` (stereo not given), with 0.514; and `c1ccc2c(c1)ccc1cc3cccc[n+]3cc12`, with 0.0821.
Next, `CCOc1ccccc1C1C(C#N)=C(SCC(=O)Nc2ccc(Cl)cc2)NC(C)=C1C(=O)Nc1ccccc1` (stereo not given): 0.5.
Next, `CCOc1ccc(CCN2C(=S)N(c3cccc(C(F)(F)F)c3)C(=O)C2CC(=O)Nc2ccc(C(=O)OC)cc2)cc1OCC` (stereo not given): 0.582; `COc1cc(C(c2c(C)n(C)n(-c3ccccc3)c2=O)c2c(C)n(C)n(-c3ccccc3)c2=O)cc(Cl)c1OCc1ccccc1`: 0.699; `S=P(OCC1C(COP(=S)(c2ccccc2)c2ccccc2)C1(Cl)Cl)(c1ccccc1)c1ccccc1` (stereo not given): 0.562.
In turn, `O=c1c(=Cc2ccc(-c3ccc([N+](=O)[O-])cc3Cl)o2)sc2nc3ccccc3n12` came in with a viability index of 0.699.
As to `COc1ccc(C=NNc2cc(C)nc3ccc(OC)cc23)c(OC)c1`, the viability index was determined as 0.591.
Next, `CC1CC(N(C(=O)c2ccc(Cl)cc2Cl)c2ccccc2)c2ccccc2N1C(=O)c1ccc(Cl)cc1` (stereo not given): 0.723; `S=C(NN=Cc1ccccn1)NC1CC2CC1C1C=CCC21` (stereo not given): 0.397.
Then `CC(C)(C)NC(=S)NN=CC=NNC(=S)NC(C)(C)C`, with 0.299; and `S=C(NN=Cc1ccccn1)NC1CC2C=CC1C2` (stereo not given), with 0.0456; and `CCOC(=O)C1=C(C)NC2=C(C(=O)CC(c3ccc(OC)c(OC)c3)C2)C1c1ccccc1OC` (stereo not given), with 0.68.
Next, `CCOC(=O)c1[nH]nc(C(=O)c2ccccc2)c1-c1ccccc1`: 1.27; `COc1ccccc1NC1=CC(=NS(=O)(=O)c2cccs2)c2ccccc2C1=O`: 0.0154; `Cc1oc2c(c1C(=O)NCc1cccnc1)C(=O)c1ccccc1C2=O`: 0.231.
For the molecule `CC(=O)N(C1=C(N(C)C)C(=O)c2ccccc2C1=O)c1cccc(F)c1`, the viability index amounted to 0.0612.
Turning to `C=CCCC(=O)N1CCC(C(=O)Nc2ccc(-c3nc4ccccc4o3)cc2)CC1`, the viability index is 0.846.

The values above are taken from the supplement of paper PMC4723716.
